Data: PubChem BioAssay (NCI)
The panel holds about 79,000 compounds, 15% with a hit somewhere; the sample as a whole holds those more often. Calls of active or inactive are those of the source. No stated cut-off is given here; in the data, active means growth inhibition above about 70%; inactive means the rest.

Tests used:
[1] = NCI Yeast Anticancer Drug Screen. Data for the rad50 strain (AID 155);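 further: 0% = growth of vehicle-only cultures of the same strain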; conditions: S. cerevisiae rad50 strain growth inhibition; at 50.0 µM; hits give high values
Method in brief: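 DNA repair mutant yeast, compound exposure, growth read-out; inhibition is taken relative to vehicle.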

[2] = NCI Yeast Anticancer Drug Screen. Data for the mec2-1 strain (AID 157); conditions: S. cerevisiae mec2-1 strain, at 50.0 µM, hits give high values
Method in brief: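 Yeast mec2-1 mutant treated with compound. Readout: growth inhibition vs vehicle controls.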

[3] = NCI Yeast Anticancer Drug Screen. Data for the sgs1 mgt1 strain (AID 161);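 further: 0% = growth of cultures given vehicle only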; conditions: S. cerevisiae sgs1 mgt1 strain, at 50.0 µM, hits give high values
Method in brief: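 Inhibition of yeast growth, normalised to vehicle-treated controls, is reported for a strain bearing genetic alterations in DNA damage repair.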

[4] = NCI Yeast Anticancer Drug Screen. Data for the cln2 rad14 strain (AID 165);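 further: 0% = growth equal to vehicle treated cultures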; conditions: S. cerevisiae cln2 rad14 strain, at 50.0 µM, hits give high values
Method in brief: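 cln2 rad14 yeast strain; compound exposure; growth inhibition read vs vehicle controls.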

[5] = NCI Yeast Anticancer Drug Screen. Data for the bub3 strain (AID 167); conditions: S. cerevisiae bub3 mutant strain, at 50.0 µM, hits give high values
Method in brief: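 In this screen, a yeast mutant lacking normal mitotic checkpoint function is challenged with compound. Relative growth versus vehicle gives the inhibition value.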

[6] = NCI Yeast Anticancer Drug Screen. Data for the mlh1 rad18 strain (AID 175); conditions: S. cerevisiae mlh1 rad18 strain growth inhibition; at 50.0 µM; hits give high values
Method in brief: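 Yeast w/ defined DNA-repair lesions; compound exposure; growth vs vehicle controls → % inhibition.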

Measured: growth inhibition

CCCC(NC(=O)CCl)C(=O)O (stereo not given)
inactive: [1] -13.1% | [2] -18.1% | [3] -11.4% | [4] -73.8% | [5] 0.65% | [6] -8.25%

CC(C)OP(=O)(OC(C)C)C(=O)Nc1ccc(Cl)cc1
inactive: [1] -24.9% | [2] 16.1% | [3] 5.85% | [4] -29.9% | [5] 16.5% | [6] -8%

O=c1[nH]cc(Cn2cccc3c(=O)ncnc2-3)c(=O)[nH]1
inactive: [1] 14.9% | [2] 5.05% | [3] -4.45% | [4] -43.5% | [5] -16.7% | [6] -5.7%

Nc1ccc2c(c1)Oc1ccc(N)cc1O2
inactive: [1] -22.8% | [2] 1.2% | [3] 0.7% | [4] 15.1% | [5] -6.2% | [6] 5.15%

Cc1ccc(OP(=O)(Oc2ccc(C)cc2)Oc2ccc(C)cc2)cc1.Cc1ccc(OP(=O)(Oc2ccc(C)cc2)Oc2ccc(C)cc2)cc1.Cc1ccc(OP(=O)(Oc2ccc(C)cc2)Oc2ccc(C)cc2)cc1.Cc1ccc(OP(=O)(Oc2ccc(C)cc2)Oc2ccc(C)cc2)cc1.[Cr+3].[O-][Cl+3]([O-])([O-])O
inactive: [1] 0.95% | [2] -2.2% | [3] 0.15% | [4] -3.05% | [5] -4.35% | [6] -3.55%

O=[N+]([O-])c1ccc(SN2C3CCCCC32)c([N+](=O)[O-])c1 (stereo not given)
inactive: [1] 3.85% | [2] 11.7% | [3] 6.1% | [4] 7.85% | [5] 11.8% | [6] 22.7%

COc1cc2c(cc1O)CNCC2c1ccc(O)c(C)c1 (stereo not given)
inactive: [1] -10.8% | [2] -14.6% | [3] 9.55% | [4] -13.8% | [5] -11.4% | [6] -4.7%

N=P(c1ccccc1)(c1ccccc1)c1ccccc1.[Cr+6].[N-]=C=S.[N-]=C=S.[N-]=C=S.[N-]=C=S.[NH2-].[NH2-]
inactive: [1] 3.95% | [2] -2.55% | [3] -3.6% | [4] -3.35% | [5] -2.1% | [6] 0%

CC1OC(OC2CCC3(C=O)C4CCC5(C)C(C6=CC(=O)OC6)CCC5(O)C4CCC3(O)C2)C(O)C(O)C1O (stereo not given)
inactive: [1] 14.3% | [2] -8.35% | [3] -5.65% | [4] 13.5% | [5] -9.15% | [6] -4.3%

O=C(CC(=O)C(F)(F)F)c1cccs1
inactive: [1] -6.15% | [2] -11.6% | [3] 1.1% | [4] 12.3% | [5] 11.9% | [6] -13.1%

C[As](C)(=S)[As](C)(C)=S
active: [1] 77.3%
inactive: [2] 50.1% | [3] 65.2% | [4] 27.6% | [5] 66.7% | [6] 69.9%

Nc1noc(N)n1
inactive: [1] -43% | [2] -22.1% | [3] -26.8% | [4] -23.1% | [5] -18.1% | [6] -28.4%

CC(=N\[O-])/C(C)=N/[O-].CC(=N\[O-])/C(C)=N/[O-].[Cu+2]
inactive: [1] 42.8% | [2] 22.9% | [3] 15% | [4] -18.9% | [5] 33.5% | [6] 29.2%

CCOC(=O)CC(=O)CCl.[Cu+2]
inactive: [1] -14.9% | [2] -8.9% | [3] -40.4% | [4] -31.6% | [5] -15.9% | [6] -3.2%

O=[As](O)(O)c1ccc(N=Nc2ccccc2)cc1
inactive: [1] -4.25% | [2] -14.2% | [3] -6.05% | [4] -19.9% | [5] 5.75% | [6] -17.2%

O=Cc1ccccc1O.O=Cc1ccccc1O.O=Cc1ccccc1O.[La]
inactive: [1] -1.05% | [2] -6.95% | [3] 4.7% | [4] -10.1% | [5] 4.8% | [6] 16.9%

CCCCCCNC1C=CCC1 (stereo not given)
inactive: [1] -5.75% | [2] -2.55% | [3] -10.9% | [4] -15.6% | [5] 5.15% | [6] 4.25%

Cn1cnnc1[N+](=O)[O-]
inactive: [1] 1.75% | [2] 5.85% | [3] -11.4% | [4] -1.1% | [5] 3.25% | [6] 15.7%

COc1ccc2c(c1OC)C(=O)O[C@@H]2[C@H]1c2cc3c(cc2CCN1C)OCO3
inactive: [1] -8.75% | [2] -4.8% | [3] 0.95% | [4] 6.75% | [5] 4.8% | [6] -43.5%

CNC(=O)N1CN(c2ccccc2)C2(CCN(Cc3ccccc3)CC2)C1=O
inactive: [1] -29.4% | [2] -15.8% | [3] -15.9% | [4] -2.8% | [5] -10.4% | [6] -4.1%

CN(C)C(=O)O/N=C(\c1ccccc1)C(F)(F)F
inactive: [1] 35.7% | [2] -0.15% | [3] 20.5% | [4] 15.4% | [5] 20.7% | [6] 30.6%

CCOP(=O)(OCC)N1C(C)C1C (stereo not given)
inactive: [1] -0.05% | [2] 2.8% | [3] 17.6% | [4] -8.3% | [5] 4.25% | [6] -4.75%

CCOC(=O)CNCCC1(CC)C(=O)NC(=O)NC1=O
inactive: [1] -0.55% | [2] -8.2% | [3] 2.15% | [4] -37.2% | [5] -0.6% | [6] -12.8%

C/C=C\CC1(C/C=C/C)C(=O)NC(=O)NC1=O
inactive: [1] 2.25% | [2] -7.45% | [3] -5.05% | [4] -17.6% | [5] -8.9% | [6] 1.25%

CC(N)C(=O)c1ccccc1 (stereo not given)
inactive: [1] -2.75% | [2] 5.2% | [3] 6.9% | [4] -38.2% | [5] 15.3% | [6] 1.25%

Fc1cccc2cc3cccc[n+]3cc12
inactive: [1] 5.6% | [2] 6.65% | [3] 3.55% | [4] -36.3% | [5] 15.6% | [6] -1.8%

COc1ccc(C(C)(C)CC(C)(C)C)cc1
inactive: [1] 39% | [2] 2.55% | [3] 32.8% | [4] 12.1% | [5] 6.1% | [6] -0.85%

O=NN1CCCNCC1
inactive: [1] -4.2% | [2] -14.9% | [3] -4.65% | [4] -42.4% | [5] 15.4% | [6] 4.25%

CC(Oc1ccc(-c2ccccc2)cc1)C(=O)O (stereo not given)
inactive: [1] -14.8% | [2] -1.25% | [3] -9.25% | [4] -4.8% | [5] -13.1% | [6] -23.4%

O=C(NC1CC1)C(Cl)Cl
inactive: [1] -0.15% | [2] -25.1% | [3] 5.85% | [4] 11% | [5] -16.4% | [6] -1.15%

CC12CCC3C4CCC(=O)C=C4CCC3C1CC1CC(=O)OC12 (stereo not given)
inactive: [1] -4.15% | [2] 1% | [3] 0.4% | [4] -7.95% | [5] 11.7% | [6] -2.8%

CCC[As](=O)(O)CC[As](=O)(O)CCC
inactive: [1] 15.8% | [2] 34.2% | [3] 59.3% | [4] -3.05% | [5] 0.8% | [6] 14.4%

CC1=CC2OC3CC4OC(=O)/C=C/C=C/C(C(C)O)OCC/C(C)=C/C(=O)OCC2(CC1)C4(C)C31CO1 (stereo not given)
active: [1] 92% | [2] 94.1% | [3] 93.3% | [4] 92.2% | [5] 92.6% | [6] 90.7%

CC(C)N(C(C)C)[PH+]1O[PH+](N(C(C)C)C(C)C)O[PH+](N(C(C)C)C(C)C)O[PH+](N(C(C)C)C(C)C)O[PH+](N(C(C)C)C(C)C)O1.[C-]#[O+].[C-]#[O+].[C-]#[O+].[C-]#[O+].[C-]#[O+].[C-]#[O+].[C-]#[O+].[Cr].[Cr] (stereo not given)
inactive: [1] 17.7% | [2] -5.45% | [3] -14.5% | [4] -0.75% | [5] 2.8% | [6] -3.8%

CC(=O)CC(C)=O.CC(=O)CC(C)=O.CC(=O)CC(C)=O.CC(=O)CC(C)=O.[Zr]
inactive: [1] 7.2% | [2] 28.6% | [3] 10.4% | [4] 29.6% | [5] 38.6% | [6] 30.1%

CCOC12CC3C4=CCOC5CC(=O)N6c7ccccc7C1(CCN2C4)C6C53 (stereo not given)
inactive: [1] 15.8% | [2] -39.2% | [3] -9.45% | [4] 18.9% | [5] 9.05% | [6] -1.2%

COC(=O)/C=C/c1ccc(Cl)cc1
inactive: [1] -7% | [2] -1.8% | [3] 0.5% | [4] -36.5% | [5] -10.2% | [6] -7.4%

CC(C)[C@@H]1ON1C(C)c1ccccc1 (stereo not given in full)
inactive: [1] 21.3% | [2] -10.1% | [3] 25.8% | [4] 11.6% | [5] 27.4% | [6] 16%

CC(=O)Nc1cc([As](C)(=O)O)ccc1O
inactive: [1] -10.3% | [2] 1.75% | [3] 1.95% | [4] -41.5% | [5] -9.65% | [6] -1.85%

FC(F)(F)c1ccc(Cl)c(NC2=NCCCS2)c1
inactive: [1] -7.85% | [2] -0.35% | [3] 2.15% | [4] 2.05% | [5] 0.4% | [6] -3.6%
